Source: PubChem BioAssay (National Center for Advancing Translational Sciences (NCATS))
A selection: hits, their analogues and other compounds. The true share with any hit is near 0.96%.
TRPML1 inh = blocks the human TRPML1 channel; activity change, negative = inhibition, % (concentration not given with the values); AID 624415; 0.02% of 390,000 active; Q9GZU1; TRPML1-inducible cells, Ca2+ dye fluorescence, FDSS; stronger effect = lower value; inhibition of EC80 agonist-evoked calcium signal; in the data active = activity change below about -50%; inconclusive = between about -30% and that limit;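 also: stimulus is agonist 54-4 at its EC80 concentration; % is scaled to controls: 0 for no effect and ±100 for the full control effect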
Target sequence (Q9GZU1 whole entry, looked up): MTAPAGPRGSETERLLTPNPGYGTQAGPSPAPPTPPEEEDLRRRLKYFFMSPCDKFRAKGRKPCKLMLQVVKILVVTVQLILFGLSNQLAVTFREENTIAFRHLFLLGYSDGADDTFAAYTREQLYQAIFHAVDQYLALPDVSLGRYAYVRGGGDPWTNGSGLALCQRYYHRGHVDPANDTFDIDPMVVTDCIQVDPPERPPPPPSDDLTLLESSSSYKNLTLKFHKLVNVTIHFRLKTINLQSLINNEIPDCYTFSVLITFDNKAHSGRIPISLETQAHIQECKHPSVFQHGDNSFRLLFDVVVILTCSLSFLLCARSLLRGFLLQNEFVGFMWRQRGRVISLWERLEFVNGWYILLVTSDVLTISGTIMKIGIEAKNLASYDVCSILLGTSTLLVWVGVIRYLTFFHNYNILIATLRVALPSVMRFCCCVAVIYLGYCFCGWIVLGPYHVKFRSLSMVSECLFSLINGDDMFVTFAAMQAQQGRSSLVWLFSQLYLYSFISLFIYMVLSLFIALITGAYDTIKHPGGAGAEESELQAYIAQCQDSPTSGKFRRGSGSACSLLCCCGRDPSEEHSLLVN
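Calcium fluorescence in TRPML1-DL cells induced overnight with Tet: a 110 s read after compound pin addition, then a 110 s antagonist read after challenge with 54-4 at 4 uM final (EC80).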
TRPML1 agonist = agonists of human TRPML1 channel | activation, % (no concentration beside the values) | Q9GZU1 | 0.12% of 410,000 active | TRPML1-expressing cells, Ca2+ dye fluorescence, FDSS | AID 624414; in the data active = activation above about 50%; inconclusive = mostly about 30% to 49%; also: 0% is about no effect
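In this qHTS format, compounds were pin-transferred onto Ca8-dye-loaded TRPML1-DL cells induced with Tet overnight, and intracellular Ca2+ fluorescence was recorded kinetically for 110 s after a 10 s baseline. A subsequent 4uM final 54-4 (EC80) addition followed by a second 110 s read served as the antagonist phase.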
TRPV1 agonist = agonists of human vanilloid receptor 1 (TRPV1); Q8NER1; TRPV1-expressing cells, Fluo-8 calcium influx, agonist mode; activation, % at 8.33 µM; 0.19% of 320,000 active; in the data active = activation above about 80%; inconclusive = between about 30% and that limit; also: 0% is about no effect
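Fluo-8 calcium influx in TRPV1-expressing cells, kinetic read (ex 480/em 520 nm). Compound added and read 3 min for agonist activity, followed by capsaicin at EC20 final and 2 min further read for enhancement.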
TRHR enhancer = TRH receptor (human) allosteric enhancement | P34981 | TRHR cells, fluo-8 calcium fluorescence, EC20 TRH enhancement | enhancement, % at 2 µM | 0.66% of 360,000 active | AID 493056; in the data active = enhancement above about 30%; also: 0% is about no effect
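Enhancer read-out: after compound pinning and an initial kinetic agonist-mode read, an EC20 of TRH (10 nM final) was injected and fluo-8 calcium signal (Ex 480/Em 530) followed at 1 s/cycle for 100 cycles in TRHR-expressing cells.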
TRHR agonist = agonists of human TRH receptor. P34981. TRHR cells, calcium flux fluo-8, FDSS agonist mode. activation, % at 2 µM. 0.18% of 360,000 active. AID 493084; in the data active = activation above about 30%; also: 0% is about no effect
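TRHR-expressing cells loaded with fluo-8 calcium dye; 23 nL library compound pin-transferred, kinetic FDSS fluorescence (Ex 480/Em 530) recorded about 180 s for agonist-induced calcium release, before a 10 nM TRH EC20 addition for potentiator mode.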
TRPV1 PAM = potentiators of human vanilloid receptor 1 (TRPV1). 0.02% of 320,000 active. potentiation, % at 8.33 µM. AID 540277. TRPV1-expressing cells, Fluo-8 calcium influx, capsaicin EC20 potentiation; in the data active = potentiation above about 80%; inconclusive = between about 30% and that limit; also: 0% is about no effect
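Fluo-8 calcium influx in TRPV1-expressing cells, kinetic read (ex 480/em 520 nm). Compound added and read 3 min for agonist activity, followed by capsaicin at EC20 final and 2 min further read for enhancement.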
* marks the source's active call; other numbers are inactive results; ? = inconclusive; . = not tested or not shown; ! = not confirmed by another sample.

SMILES	TRPML1 inh	TRPML1 agonist	TRPV1 agonist	TRHR enhancer	TRHR agonist	TRPV1 PAM
O=C(N/N=C/c1ccc(OC(F)F)cc1)c1cc[n+]([O-])cc1	-1.9	0.0	-0.3	33.7*	1.0	7.1
CC1(C)CC2CC(C)(CN2S(=O)(=O)c2ccc(C(=O)Nc3ccc(S(=O)(=O)N4CCOCC4)cc3)cc2)C1 (stereo not given)	-1.8	0.9	11.9	-6.2	1.7	16.4
CC(=O)Nc1ccc(/C=C/c2ccnc3ccccc23)cc1[N+](=O)[O-]	.	0.6	.	.	.	.
CCOC(=O)c1c(C)sc(-c2c(-c3cccc(Cl)c3)[nH]c3c2c(=O)n(C)c(=O)n3C)c1O	13.3	?	.	14.5	169.3*	.
O=C(NC1CCCCCC1)C1CCC(CNS(=O)(=O)c2cccc3cccnc23)CC1 (stereo not given)	.	-0.2	.	.	.	.
Cc1c(O)c2ccccc2oc1=O	-1.6	-0.3	2.0	39.3*	0.5	3.3
CCN(Cc1cccs1)C(=O)CN1C(=O)NC(c2ccccc2)(c2ccccc2)C1=O	-0.8	1.1	-1.5	35.5*	0.6	2.7
Cc1ccc(NC(=O)CS(=O)CC(=O)N2CCN(c3ccccc3)CC2)cc1 (stereo not given)	1.8	-1.4	-0.7	31.2*	-0.2	-0.9
O=C(Nc1cccc([N+](=O)[O-])c1)c1ccc(-c2ccccc2)cc1	1.9	0.0	86.9*	7.5	1.2	16.7
CCCn1c(=O)c(C(=O)OCC)c(O)c2cc(Br)ccc21	1.7	2.0	4.2	31.7*	0.4	-15.0
COC(=O)CCC(=O)NC1CC(C)(C)Cc2c1cnn2-c1ccc(F)cc1 (stereo not given)	42.5	0.2	-1.0	38.4*	0.5	-9.1
COc1ccccc1N1CCN(C2CCCCC2NS(=O)(=O)c2ccc(Cl)cc2)CC1 (stereo not given)	82.1	0.0	19.4	-15.7	46.2*	-1.3
COc1ccccc1N1CCN(C(=O)CSc2nc3ccccc3nc2N2CCCCC2)CC1	-0.8	0.1	0.3	-1.3	0.2	12.8
CN1C(=O)Cc2cc(S(=O)(=O)NCCc3ccc(Cl)cc3)ccc21	25.9	0.6	-1.5	39.6*!	0.6	-3.2
C=C1NN(C)C(=O)N1c1ccc(OC)cc1	.	-0.6	.	.	.	.
O=C(Nc1cc(Cl)cc(Cl)c1)c1cnn2c1NC(=C1CC1)C=C2C(F)F	.	-0.7	.	.	.	.
COc1ccc(S(=O)(=O)N2CCC(c3nc4ccccc4[nH]3)CC2)cc1	-2.0	1.3	0.8	39.3*	-0.4	0.9
O=C(C[n+]1ccccc1Cl)c1ccc(O)c(O)c1	.	-0.3	.	.	.	.
Cc1ncsc1CCC(=O)N1CCCC(Nc2ccc(C(C)C)cc2)C1 (stereo not given)	62.6	0.0	83.7*	-2.5	0.9	0.0
CN(C)c1ccc(C(=C2c3ccccc3-c3ccccc32)c2ccc(N(C)C)cc2)cc1	.	0.0	.	.	.	.
Cc1ccc(C)c(NC(=O)CSc2n[nH]c(-c3ccccn3)n2)c1	-6.9	0.0	1.6	-3.4	1.1	2.0
CCCn1c(N2CCN(C(=O)Nc3ccc(Cl)cc3)CC2)nc2ccccc21	-9.6	-1.2	80.9*	0.0	0.6	3.3
Cc1ccc(-c2noc(CSc3nnc(Cc4cccs4)n3-c3ccccc3)n2)cc1	-0.4	1.0	2.4	2.9	0.9	15.8
COc1ccc(OC)c2c(C)ccnc12	.	-0.6	.	.	.	.
CCNc1nc(C#N)nc2c1ncn2-c1cccc(Cl)c1	.	.	.	0.5	0.0	.
SMILES	TRPML1 inh	TRPML1 agonist	TRPV1 agonist	TRHR enhancer	TRHR agonist	TRPV1 PAM
CCc1ccc(N(CC(=O)NC2CCCC2)C(=O)CCC(=O)Nc2ccccn2)cc1	-15.0	0.2	-0.3	31.4*	0.6	-0.8
Cc1cc(C)cc(Oc2nc3c(C)cccn3c(=O)c2/C=C(\C#N)c2nc3ccccc3s2)c1	0.2	0.1	.	53.9*	-0.3	.
CCC1(C)CC(=O)c2c(ccc3oc(C(=O)NCc4ccccc4)c(C)c23)O1 (stereo not given)	-15.8	50.4*	.	6.5	1.2	.
CCC(=O)Nc1ccc(C(=O)N/N=C/c2cccnc2)cc1	8.6	0.7	-0.9	-4.3	-0.3	6.1
CCCCN1C(=O)C(CC(=O)NCc2cccs2)CC(C(=O)N(C)C)=C1C (stereo not given)	-53.4*	0.2	.	.	.	.
COc1ccc(NC(=O)C(OC(=O)CNC(=O)c2ccccc2)c2ccccc2)c(C)c1 (stereo not given)	.	.	.	0.3	-0.2	.
Cc1cc(C)n2c(SCC(C)C)nnc2n1	5.6	1.3	2.0	33.2*	0.2	-5.8
CN(C)c1ccc(/C=C2\SC(=S)N(Nc3ncc(C(F)(F)F)cc3Cl)C2=O)cc1	-4.0	52.8*	19.6	27.3	79.8*	24.2
CCCN(C(=O)c1cc2c(Cl)nc3ccccc3c2s1)c1cccc(C)c1	31.2	1.5	.	39.9*	1.2	.
COc1cc(C(=O)NC2CCCCCCC2)cc(OC)c1OC	17.5	3.1	.	.	.	.
COc1ccc(OC)c(S(=O)(=O)N2CCC(c3nc4ccccc4[nH]3)CC2)c1	2.4	2.8	19.4	-9.7	0.6	-5.0
Cc1cccc(C(=O)NNC(=S)NC(=O)c2ccccc2)c1	5.7	69.9*	.	.	.	.
c1ccc(Nc2nc(-c3ccccc3)c(-c3ccccc3)s2)cc1	.	-0.5	.	.	.	.
C#CCn1c(=NC(=O)c2ccccc2[N+](=O)[O-])sc2cc(S(C)(=O)=O)ccc21	5.7	-0.5	2.8	30.2*	-0.1	2.5
COC(=O)N/N=C\c1c(C)[nH]n(-c2ccccc2)c1=O	25.8	-0.5	-0.4	1.6	-0.1	1.8
COc1ccc(Cl)cc1NC(=S)NCc1ccccn1	-5.4	-0.7	5.9	30.8*	0.2	-12.1
O=C(CNC(=O)c1ccccc1)N[C@H](C(=O)Nc1cc(C(F)(F)F)ccc1Cl)c1ccccc1	.	.	.	-1.9	-1.1	.
Cc1ccc(CCNC(=O)CN(C)S(=O)(=O)c2ccc3c(c2)c(=O)n(C)c(=O)n3C)cc1	0.7	-0.9	3.8	39.9*	-0.1	8.8
Cc1ccc(C(=O)Nc2ccc(C(=O)N/N=C/c3cccnc3)cc2)cc1	-5.7	0.3	?	-0.1	0.6	-4.5
CCOC(=O)N1CCN(C(=O)c2cc3cc(Br)ccc3oc2=O)CC1	4.5	-0.1	3.5	40.6*	-0.2	-8.3
O=C(N/N=C\c1ccc(F)cc1)c1ccc(F)cc1	29.3	-0.8	81.9*	3.3	0.0	-21.7
O=C1C2CCCCC2C(=O)N1c1ccc(S(=O)(=O)Nc2ncccn2)cc1 (stereo not given)	-4.0	-0.4	0.0	-2.4	1.4	-5.3
Cc1ccc(Nc2ncnc3nc[nH]c23)cc1	.	-0.9	.	.	.	.
